Bioassay records: PubChem, National Center for Advancing Translational Sciences (NCATS)
Only some compounds are listed: those with a hit (about 7.9% of all), similar ones and a draw of the others.
LASV entry inh: Lassa virus entry inhibition; Lassa virus pseudotype entry inhibition, cell reporter; Potency, µM (top dose mostly 37.9 µM), inactives show top-dose activity change, negative = inhibition, hits mostly inhibitors; 300,000 tested, 1.2% active; calls by dose curve; tested in HEK293 cells; further: potency means the concentration at half of the fitted maximal effect; nearly all actives have a fitted effect of over 50% in size
HCV inhibitor: HCV inhibition; Huh7.5.1 HCVcc-Cre infection, luciferase reporter, 44 h; Potency, µM (doses to about 41.8 µM), for inactives: top-dose activity change, negative = inhibition, actives largely listed as inhibitors; 340,000 tested, 3.4% active; AID 651820; active means well fitted inhibition curve with a large enough effect; inconclusive means small, poorly fitted or top-dose-only effect, or another doubt; inactive means no such curve, though single readings can be large or run the other way; further: potency means the concentration at half of the fitted maximal effect
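Seed cells (1,000/well) for 4 h; treat with compound and infect with HCVcc-Cre, moi about 0.5. Incubate 44 h, then detect luciferase activity.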
HCMV inh: blocks human cytomegalovirus replication | activity change, negative = inhibition, % at 57.5 µM | AID 1259415 | 410,000 tested, 4.5% active | HFF cells, HCMV-luciferase reporter, 72 h; stronger effect = lower value; in the data active means activity change below about -60%; inconclusive means no clear call, values can overlap the other calls; inactive means above about -39%
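Luciferase read-out from HCMV-luciferase-infected HFFs (MOI 1 PFU/cell) 72 h post infection at 37C; compounds added after 16 h cell attachment; activity normalized between buffer-only basal and Salinomycin (10uM) inhibitor controls.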
Marburg entry inh: Marburg virus entry inhibition; Marburg virus pseudotyped entry inhibition, cell reporter; Potency, µM (top dose mostly 37.8 µM), inactives show at the highest dose activity change, negative = inhibition, actives largely listed as inhibitors; 300,000 tested, 1.8% active; calls by dose curve; tested in HEK293 cells; further: potency means the concentration at half of the fitted maximal effect
FMDV antiviral: antivirals against foot and mouth disease virus. FMDV antiviral cell-based qHTS. Potency, µM (highest dose often 57.9 µM), for the others: at the highest dose activity change, negative = inhibition, most hits filed as inhibitors. 410,000 tested, 1.2% active; calls by dose curve; tested in HEK293T cells; further: read-out not given here; potency means the concentration at half of the fitted maximal effect; nearly all actives have a fitted effect of over 45% in size
An asterisk follows results filed as active; [ ] = another dose, or the depositor's remark. On the % scale 0 is the no-effect control and ±100 the full control effect.

`CC(=O)c1c2c(cc3c(N(C)C)cccc13)CC(CO)(CO)C2` gave HCMV inh -16.7.
Cc1nn(-c2ccccc2)c(C)c1C(=O)OCC(=O)Nc1ccccc1 was read as LASV entry inh -17.0%, HCV inhibitor inconclusive, HCMV inh 10.2, Marburg entry inh 2.9% and FMDV antiviral -9.2%.
Cc1nc(N2CCN(Cc3ccc4c(c3)OCO4)CC2)c2cc(-c3ccccc3)sc2n1 was read as LASV entry inh -10.2%[46.1 µM], HCV inhibitor inconclusive, HCMV inh -3.4, Marburg entry inh 7.94µM* and FMDV antiviral -11.8%.
Screening O=[N+]([O-])c1ccc(CN2CCN(c3ncccn3)CC2)cc1 returned HCV inhibitor 4.9%, HCMV inh inconclusive and FMDV antiviral -13.2%.
`Cc1ccc(S(=O)(=O)NC(CC(C)C)C(=O)N2CCN(C/C=C/c3ccccc3)CC2)cc1` (centres undefined) gave HCV inhibitor 11.2µM*, HCMV inh inconclusive and FMDV antiviral -23.5%.
`COC1=C(N)C(=O)c2nc(C)ccc2C1=O` gave LASV entry inh -21.0%, HCV inhibitor inconclusive, HCMV inh -16.0, Marburg entry inh inconclusive and FMDV antiviral 10µM*.
Screening Cc1ccc(-c2nnc(N3CCCCC3)c3ccccc23)cc1 returned HCV inhibitor inconclusive, HCMV inh -60.8* and FMDV antiviral -23.8%.
`CCOc1ccc(N(CC(=O)NC2CCCC2)C(=O)CSc2nnc(COc3ccccc3)o2)cc1` gave LASV entry inh -12.9%, HCV inhibitor 22.4µM*, HCMV inh inconclusive and Marburg entry inh inconclusive.
For CC(C)C(=O)OCc1cc(=O)n2nc(C3CCCCC3)sc2n1 the results were LASV entry inh -2.0%[46.1 µM], HCMV inh 23.0 and FMDV antiviral -2.9%.
Cc1nc2c3ccccc3nc(NNC(=O)CCC(=O)N3CCN(c4cc(Cl)ccc4C)CC3)n2n1 was read as LASV entry inh 18.0%[46.1 µM], HCMV inh -6.8, Marburg entry inh inconclusive and FMDV antiviral -10.8%.
For O=C(O)c1nn(CCOc2cccc(Cl)c2)c(=O)c2ccccc12 the results were LASV entry inh 1.5%[46.1 µM], HCV inhibitor 2.4%, HCMV inh 81.0, Marburg entry inh 3.5%[46.1 µM] and FMDV antiviral -10.1%.
COc1ccc(CCNC(=O)CSc2ccccc2)cc1OC was read as LASV entry inh -7.6%, HCV inhibitor 8.6%, HCMV inh -30.2, Marburg entry inh -4.0% and FMDV antiviral -9.2%.
For COc1ccccc1CNC(=O)c1cc(C2CC2)nc2c1cnn2C(C)C the results were LASV entry inh -25.1%, HCV inhibitor 1µM*, HCMV inh -23.4, Marburg entry inh inconclusive and FMDV antiviral -20.8%.
Cc1ccccc1/C=c1\s/c(=C\C(=O)C(C)(C)C)[nH]c1=O was read as LASV entry inh inconclusive, HCV inhibitor 11.2µM*, HCMV inh 51.8, Marburg entry inh inconclusive and FMDV antiviral inconclusive.
`Cc1ccc(C(=O)N/N=C/c2cc(Br)ccc2O)cn1` gave HCV inhibitor inconclusive, HCMV inh -102.3* and FMDV antiviral 16.5%.
For O=C(c1cc(COc2ccc(F)c(F)c2)on1)N1CCN(C2CCCCC2)C(=O)C1 the results were HCV inhibitor -14.5%, HCMV inh 33.8 and FMDV antiviral 1.3%.
For O=C(/C=C/c1ccco1)Nc1nc(-c2ccccc2)cs1 the results were LASV entry inh inconclusive, HCV inhibitor inconclusive, HCMV inh -10.4, Marburg entry inh inconclusive and FMDV antiviral 20.6%.
Screening CN(C)CCNC(=O)CN1C(=O)COc2ccc(S(=O)(=O)N3CCCC3)cc21 returned LASV entry inh 0.6%[46.1 µM], HCMV inh 4.1, Marburg entry inh 1.5%[46.1 µM] and FMDV antiviral inconclusive.
Screening CCCCCC(=O)O[C@]1(C(C)=O)CC[C@H]2[C@@H]3CCC4=CC(=O)CC[C@]4(C)[C@H]3CC[C@@]21C returned LASV entry inh -18.2%, HCV inhibitor inconclusive, HCMV inh -67.6*, Marburg entry inh 10.3µM* and FMDV antiviral 0.0%.
For Cc1cc(NCc2ccccn2)n2nc(C)c(-c3ccccc3)c2n1 the results were LASV entry inh inconclusive, HCV inhibitor 1.58µM*, HCMV inh -83.2*, Marburg entry inh 10µM* and FMDV antiviral -6.7%.
Screening CN(c1ccccc1)S(=O)(=O)c1cc(C(=O)N2CCN(c3ccccn3)CC2)ccc1Cl returned LASV entry inh inconclusive, HCV inhibitor inconclusive, HCMV inh -16.1, Marburg entry inh inconclusive and FMDV antiviral 12.6µM*.
For O=C(Nc1ccc2c(c1)OCCO2)c1coc2ccccc2c1=O the results were LASV entry inh -6.4%, HCV inhibitor 12.7%, HCMV inh -36.2, Marburg entry inh -4.8% and FMDV antiviral 7.94µM*.
COc1ccccc1N=Nc1ccc(O)c2ncccc12 was read as HCV inhibitor 2.24µM*, HCMV inh -73.4* and FMDV antiviral -10.4%.
Screening Cc1cc(C)cc(-n2c(C)cc(C(=O)C(=O)Nc3ccccc3F)c2C)c1 returned LASV entry inh 21.2%[46.1 µM], HCMV inh 19.4, Marburg entry inh 9.6%[46.1 µM] and FMDV antiviral 16.4%.
`CC(NC(=O)c1ccccc1Cl)NC(=O)c1ccccc1Cl` gave HCV inhibitor 14.9%, HCMV inh 59.0 and FMDV antiviral -12.6%.
CCOc1cccc2sc(NC(=O)c3ccc(S(=O)(=O)N4CCCCC4C)cc3)nc12 (centres undefined) was read as LASV entry inh inconclusive, HCMV inh -0.3 and FMDV antiviral inconclusive.
Screening O=C(NCCNC(=O)c1ccc(-c2ccc(Cl)c(Cl)c2)o1)c1cnccn1 returned LASV entry inh -21.6%[46.1 µM], HCV inhibitor inconclusive, HCMV inh 4.2, Marburg entry inh inconclusive and FMDV antiviral 9.7%.
For Cc1cc(C)n2nc(CNC(=O)c3cccc(N(C)C)c3)nc2n1 the results were LASV entry inh 8.3%[46.1 µM], HCMV inh 57.7, Marburg entry inh 18.5%[46.1 µM] and FMDV antiviral 50.8%.
For O=C(Cn1nnc(-c2ccc([N+](=O)[O-])cc2)n1)NNC(=O)c1ccccc1 the results were LASV entry inh inconclusive, HCV inhibitor 1.9%, Marburg entry inh -22.0%[46.1 µM] and FMDV antiviral 13.1%.
`Cc1nc2sc(C(c3cccs3)N3CCOCC3)c(O)n2n1` (centres undefined) gave LASV entry inh 1.2%, HCV inhibitor 13.0%, HCMV inh 15.4, Marburg entry inh -26.2% and FMDV antiviral 0.2%.
Screening CC1(C)CC2(C)CC(=O)C1C(C(=O)O)C2C(=O)O (centres undefined) returned HCMV inh -17.9 and FMDV antiviral -8.0%.
`COc1ccccc1NC(=O)Nc1nc(CC(=O)NCc2ccc(F)cc2)cs1` gave LASV entry inh -1.2%, HCV inhibitor 7.08µM*, HCMV inh -40.0, Marburg entry inh inconclusive and FMDV antiviral 39.8µM*.
For CCN1CCCC1CNC(=O)c1cnn(-c2nccc(-c3ccc(C)o3)n2)c1C1CC1 (centres undefined) the results were FMDV antiviral -7.8%.
